This note sets out measurements from the supplement of paper PMC12340641.

Over roughly 1,000 compounds, “relative growth recovery (pomalidomide 10 uM = 100%, DMSO = 0%)” has its median near -1.6; the highest 2% begin near 21. What follows is part of a selection rich in the highest values, with near analogues and random picks from the rest.

In the assay the test system is HEK293FT dCK*-IKZF1. The assay can be described thus: relative growth recovery (pomalidomide 10 uM = 100%, DMSO = 0%); higher = more growth rescue (IKZF1 fusion degradation). To be noted: compound concentration: 5 uM; AraC concentration: 0.3 uM; overnight pretreatment + 4 days AraC. Here is the method: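 Growth recovery screen of the molecular-glue-like (Specs) library. HEK293FT cells expressing a dCK*-IKZF1 fusion (primary) or dCK* alone (counter) were pretreated overnight with compound at 5 uM, then given 0.3 uM AraC for 4 days. Hoechst nuclei were counted by imaging. Primary: normalised to pomalidomide (100%) and DMSO (0%), mean of 2 replicates. Counter: normalised to no-AraC (100%) and AraC+DMSO (0%), single replicate.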
On to `O=C(O)CCOCCNc1cccc2c1C(=O)N(C1CCC(=O)NC1=O)C2=O` (centres undefined), for which the relative growth recovery was -5.19%. The result for `Cc1cc(NS(=O)(=O)c2ccc(NC(=O)COc3ccccc3Cl)cc2)nc(C)n1` reads 3.46%; that for `Cc1csc(Nc2cccc(C3CCN(CC(=O)N4CCC(C(N)=O)CC4)CC3)n2)n1`, 5.36%; that for `Cc1csc(Nc2cccc(C3CCCN3C(=O)CO)n2)n1` (centres undefined), 1.4%.

For `Cc1csc(Nc2cccc(C3CCCN3C(=O)CC3CC(C)(C)NC(C)(C)C3)n2)n1` (centres undefined), the relative growth recovery is -0.835%.

`CC(=O)NC1(CC(=O)N2CCC(c3cccc(Nc4ncc(C)s4)n3)CC2)CCCCC1`: the relative growth recovery was -11.7%.

Regarding `Cc1cnc(Nc2cccc(C(C(=O)N(C)C)C3CCN(C(=O)C4CCCCC4)CC3)n2)s1` (centres undefined), the relative growth recovery stood at 1.65%. The result for `Cc1cccc(C)c1OCC(=O)Nc1ccc(S(=O)(=O)Nc2ncccn2)cc1` reads 1.77%; that for `Cc1cccc(C(=O)Nc2ccc(S(=O)(=O)Nc3nc(C)cc(C)n3)cc2)c1`, 4.85%. `O=C(O)COCCOCCNc1cc2c(cc1F)C(=O)N(C1CCC(=O)NC1=O)C2=O` (centres undefined): the relative growth recovery is -7.7%. The result for `Cc1ccnc(NS(=O)(=O)c2ccc(NC(=O)C34CC5CC(CC(C5)C3)C4)cc2)n1` reads -6.07%; that for `COc1ccc(C(=O)Nc2ccc(S(=O)(=O)Nc3ccccn3)cc2)cc1`, -5.12%.

In the case of `Cc1nc(Nc2cccc(C3CCCN3C(=O)CCCN3C(=O)CNC3=O)n2)sc1C` (centres undefined), the relative growth recovery is 3.93%. The result for `Cc1ccc(Nc2nc(C3CCCN(C(=O)/C=C/c4csc(C)n4)C3)cs2)nc1` (centres undefined) reads 31.5%; that for `COc1cc(NS(=O)(=O)c2ccc(NC(=O)/C=C/c3ccco3)cc2)nc(OC)n1`, 1.19%. The same measure for `CCOCc1ccc(C(=O)N2CCC(c3cccc(Nc4ncc(C)s4)n3)CC2)cc1`: 29.5%; for `COc1cc(NS(=O)(=O)c2ccc(NC(=O)c3ccccc3C)cc2)nc(OC)n1`: -0.335%; for `Cc1cnc(Nc2cccc(C3CN(C(=O)CN(C(=O)CC(C)C)c4ccccc4)CCO3)n2)s1` (centres undefined): 1.34%. The result for `COc1ccc2[nH]c3nc(SCC(=O)Nc4cc(Cl)ccc4OC)nnc3c2c1` reads -18.5%; that for `Cc1cc(OCC(=O)Nc2ccc(S(=O)(=O)Nc3ncccn3)cc2)ccc1Cl`, -0.26%; that for `Cc1csc(Nc2cccc(C3CN(C(=O)CCCc4ccc(F)cc4)CCO3)n2)n1` (centres undefined), 25.2%. For `CCCCc1cnc(Nc2cccc(C3CCN(C(=O)C(C)(C)NC(=O)OC(C)(C)C)CC3)n2)s1`, the relative growth recovery is -15.7%.

Regarding `Cc1ccc(Nc2nc(C3CCCN(CC(N)=O)C3)cs2)nc1` (centres undefined), the relative growth recovery worked out at -5.75%. For `CC(=O)N1CCCC(c2csc(Nc3ccc(C)cn3)n2)C1` (centres undefined), the relative growth recovery is -5.95%. The result for `Cc1cnc(Nc2cccc(C3CN(C(=O)CC4CCCCC4)CCO3)n2)s1` (centres undefined) reads -11.7%; that for `O=C(Nc1ccc(S(=O)(=O)Nc2ncccn2)cc1)C(F)(F)F`, 12.6%.

`Cc1cc(C)c(C(=O)Nc2ccc(S(=O)(=O)Nc3cc(C)nc(C)n3)cc2)c(C)c1`: the relative growth recovery was -1.16%. Consider `O=C(/C=C/c1ccco1)N1CCCC(c2csc(Nc3ccccn3)n2)C1` (centres undefined), for which the relative growth recovery is 18.9%. The same measure for `Cc1cnc(Nc2cccc(C3CN(C(=O)CN(CCC(C)C)c4ccccc4)CCO3)n2)s1` (centres undefined): -3.83%; for `COc1ccc(NC(=O)CN2CCC(c3cccc(Nc4ncc(C)s4)n3)CC2)cc1`: -11%; for `CC(=O)N1CCC(c2cccc(Nc3ncc(C)s3)n2)CC1`: -19%. The same measure for `COCC(=O)N1CCCC1c1cccc(Nc2nc(C)cs2)n1` (centres undefined): -7.27%; for `CCc1nccn1CC(=O)N1CCOC(c2cccc(Nc3ncc(C)s3)n2)C1` (centres undefined): 0.35%. Consider `CC(=O)Nc1ccc(S(=O)(=O)Nc2ncccn2)cc1`, for which the relative growth recovery was found to be -3.27%. For the compound `COCC(=O)N1CCC(c2cccc(Nc3ncc(C)s3)n2)CC1`, the relative growth recovery was -19.4%.

On to `Cc1cc(C)nc(NS(=O)(=O)c2ccc(NC(=O)c3ccc(S(=O)(=O)N(C)C)cc3)cc2)n1`, for which the relative growth recovery was -5.78%. The result for `Cn1nccc1/C=C/C(=O)N1CCC(c2cc3ccccc3c(Nc3nccs3)n2)CC1` reads -16.9%; that for `CS(=O)(=O)NCC(=O)N1CCC(c2cccc(Nc3ncc(-c4ccccc4)s3)n2)CC1`, -20.5%; that for `COc1cccc(CCC(=O)N2CCOC(c3cccc(Nc4ncc(C)s4)n3)C2)c1` (centres undefined), 15.8%. The result for `CC(=O)Nc1ccc(-c2csc(Nc3cccc(C)n3)n2)cc1` reads 0.905%.

For the compound `CCCc1cnc(Nc2cccc(C3CCN(C(=O)Cn4c(CC(C)C)nc5ccccc54)CC3)n2)s1`, the relative growth recovery is -2.13%. The result for `Cc1cc(C)nc(NS(=O)(=O)c2ccc(NC(=S)NC(=O)/C=C/c3ccccc3)cc2)n1` reads -1.71%; that for `COc1ccc(NC(=O)CN2CCC(c3cccc(Nc4nc(C)cs4)n3)CC2)cc1`, 32.9%; that for `Cc1ccc(Nc2nc(C3CCCN3C(=O)/C=C/c3csc(C)n3)cs2)nc1` (centres undefined), 0.31%. For the compound `COc1ccccc1CCC(=O)N1CCC(c2cccc(Nc3ncc(C)s3)n2)CC1`, the relative growth recovery was 19%. The same measure for `CCc1ccccc1OCC(=O)Nc1ccc(S(=O)(=O)Nc2nc(C)cc(C)n2)cc1`: -4.88%; for `COc1cc(NS(=O)(=O)c2ccc(NC(=O)C3CC3)cc2)nc(OC)n1`: -1.71%.

Take `Cc1ccc(OCC(=O)Nc2ccc(S(=O)(=O)Nc3nc(C)cc(C)n3)cc2)cc1`: the relative growth recovery is -1.25%. On to `COCCOCC(=O)Nc1ccc(S(=O)(=O)Nc2cc(C)nc(C)n2)cc1`, for which the relative growth recovery was -1.1%.
